Consider 11 molecules from ChEMBL document CHEMBL3988442, “University of Dundee, Small-Polar-MMV Screening Library” (2021).

The structures appear in SMILES notation. For some of these results: Measured potencies and affinities stand elsewhere.

Common to all, as to design: scale not given: direction of the effect not stated beside the values
In test [1] the target is Protein translocase subunit SecA (Escherichia coli (strain K12)) (UniProt P10408). As to the kind of experiment: Assay to Identify E. coli SecA ATPase Inhibitors. Format: functional. Conditions: 30 µM.
Chain of Protein translocase subunit SecA (Escherichia coli (strain K12)) (P10408 whole entry): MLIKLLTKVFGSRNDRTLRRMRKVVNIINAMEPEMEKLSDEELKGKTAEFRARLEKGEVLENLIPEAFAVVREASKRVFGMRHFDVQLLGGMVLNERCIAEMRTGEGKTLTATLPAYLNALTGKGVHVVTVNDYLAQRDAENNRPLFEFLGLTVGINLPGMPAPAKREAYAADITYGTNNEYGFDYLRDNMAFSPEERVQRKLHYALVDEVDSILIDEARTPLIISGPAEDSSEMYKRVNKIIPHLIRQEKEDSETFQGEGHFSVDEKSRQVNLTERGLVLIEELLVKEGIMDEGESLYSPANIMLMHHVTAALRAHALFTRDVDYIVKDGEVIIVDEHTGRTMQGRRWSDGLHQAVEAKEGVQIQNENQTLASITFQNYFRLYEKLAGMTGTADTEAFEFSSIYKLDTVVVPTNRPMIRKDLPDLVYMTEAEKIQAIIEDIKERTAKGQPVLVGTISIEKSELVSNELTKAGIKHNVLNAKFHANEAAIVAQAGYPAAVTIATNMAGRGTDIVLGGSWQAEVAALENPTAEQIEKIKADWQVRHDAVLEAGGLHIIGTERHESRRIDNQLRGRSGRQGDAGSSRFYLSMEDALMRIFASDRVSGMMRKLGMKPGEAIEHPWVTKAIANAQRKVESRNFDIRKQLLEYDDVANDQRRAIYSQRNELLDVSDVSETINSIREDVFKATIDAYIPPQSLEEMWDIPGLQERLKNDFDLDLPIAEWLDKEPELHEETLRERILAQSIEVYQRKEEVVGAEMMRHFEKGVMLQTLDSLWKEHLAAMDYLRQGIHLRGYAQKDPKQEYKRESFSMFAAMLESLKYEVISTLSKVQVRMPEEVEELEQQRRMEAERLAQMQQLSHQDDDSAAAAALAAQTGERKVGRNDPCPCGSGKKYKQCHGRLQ
Test [2] has as its target T1, Ubiquitin-activating enzyme e1, putative (Leishmania donovani (strain BPK282A1)) (UniProt E9BSI1).
T1 sequence (whole entry): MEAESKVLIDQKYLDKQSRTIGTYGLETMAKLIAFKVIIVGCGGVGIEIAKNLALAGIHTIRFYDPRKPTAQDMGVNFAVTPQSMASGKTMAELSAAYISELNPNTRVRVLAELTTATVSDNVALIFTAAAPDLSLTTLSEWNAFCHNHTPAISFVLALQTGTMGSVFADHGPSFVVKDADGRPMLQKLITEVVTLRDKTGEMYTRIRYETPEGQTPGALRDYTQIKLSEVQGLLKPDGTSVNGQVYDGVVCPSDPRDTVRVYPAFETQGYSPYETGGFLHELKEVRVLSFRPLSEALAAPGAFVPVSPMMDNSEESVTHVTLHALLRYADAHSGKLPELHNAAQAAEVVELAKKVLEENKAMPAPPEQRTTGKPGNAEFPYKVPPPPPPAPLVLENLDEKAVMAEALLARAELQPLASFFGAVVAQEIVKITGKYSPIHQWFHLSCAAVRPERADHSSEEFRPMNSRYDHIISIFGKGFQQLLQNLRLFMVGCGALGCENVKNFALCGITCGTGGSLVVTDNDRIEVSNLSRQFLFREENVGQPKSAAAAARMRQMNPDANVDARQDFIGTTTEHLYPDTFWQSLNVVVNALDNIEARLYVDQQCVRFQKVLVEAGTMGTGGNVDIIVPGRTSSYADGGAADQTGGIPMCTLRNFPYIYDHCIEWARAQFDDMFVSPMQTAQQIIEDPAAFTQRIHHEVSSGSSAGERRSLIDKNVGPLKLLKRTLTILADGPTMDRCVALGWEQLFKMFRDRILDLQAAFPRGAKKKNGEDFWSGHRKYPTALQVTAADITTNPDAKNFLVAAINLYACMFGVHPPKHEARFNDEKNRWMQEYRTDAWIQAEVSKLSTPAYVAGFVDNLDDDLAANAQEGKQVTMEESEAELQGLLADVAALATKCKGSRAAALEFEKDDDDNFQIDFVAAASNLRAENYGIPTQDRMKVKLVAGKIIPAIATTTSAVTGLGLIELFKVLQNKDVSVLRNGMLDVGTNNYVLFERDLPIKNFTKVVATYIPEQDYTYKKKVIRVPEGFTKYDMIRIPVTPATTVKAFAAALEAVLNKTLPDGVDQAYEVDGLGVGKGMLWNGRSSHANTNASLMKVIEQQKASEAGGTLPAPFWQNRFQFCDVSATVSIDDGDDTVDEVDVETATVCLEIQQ
Briefly: Leishmania donovani Ubiquitin Activating Enzyme (LdE1). Format: functional. Particulars: 30 µM.

Test [3] addresses AMP-activated protein kinase, AMPK (Homo sapiens) (UniProt P54646+O43741+P54619+Q9UGJ0+Q9Y478+Q13131+Q9UGI9). As to the kind of experiment: AMP-dependent Kinase enzyme assay. An in vitro enzyme assay that detects ADP turnover that is directly proportional to AMPK activity. This uses naive AMPK that is activated during the assay with MK-8722. In kind it is functional. Particulars: 30 µM.

Test [4] concerns the target Sialic acid-binding Ig-like lectin 9 (Homo sapiens) (UniProt Q9Y336). As to the kind of experiment: Hs-Siglec9 ALPHAscreen SOP 20170721. Conditions: 10 µM. Background: In Alpha technology, singlet oxygen from a donor bead excites a nearby acceptor bead.
A further test has as its system Trypanosoma cruzi. As to the kind of experiment: Trypanosoma cruzi phosphomannomutase and mannose-1-phosphate guanylyltransferase assay. Format: functional. Conditions: 10 µM.
In test [5] the target is T2, Arginase-2, mitochondrial (Homo sapiens) (UniProt P78540).
T2 sequence (whole entry): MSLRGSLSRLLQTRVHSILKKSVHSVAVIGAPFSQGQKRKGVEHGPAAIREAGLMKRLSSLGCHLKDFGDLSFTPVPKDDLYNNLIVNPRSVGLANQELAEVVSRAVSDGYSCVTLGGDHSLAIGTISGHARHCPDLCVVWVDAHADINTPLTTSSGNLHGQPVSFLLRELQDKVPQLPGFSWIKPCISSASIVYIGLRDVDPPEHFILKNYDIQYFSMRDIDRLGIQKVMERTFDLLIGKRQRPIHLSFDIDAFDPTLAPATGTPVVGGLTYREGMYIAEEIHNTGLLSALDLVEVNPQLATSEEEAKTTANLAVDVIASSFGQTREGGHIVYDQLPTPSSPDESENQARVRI
Briefly: in vitro enzyme assay to detect the production of urea directly proportional to the activity of Arginase II. Note: in the data most compounds retested in dose-response had high values. Format: functional. Particulars: 33.3 µM.

Test [6] deals with T3, Proteasome subunit beta (Trypanosoma cruzi) (UniProt O96673).
T3 sequence (whole entry): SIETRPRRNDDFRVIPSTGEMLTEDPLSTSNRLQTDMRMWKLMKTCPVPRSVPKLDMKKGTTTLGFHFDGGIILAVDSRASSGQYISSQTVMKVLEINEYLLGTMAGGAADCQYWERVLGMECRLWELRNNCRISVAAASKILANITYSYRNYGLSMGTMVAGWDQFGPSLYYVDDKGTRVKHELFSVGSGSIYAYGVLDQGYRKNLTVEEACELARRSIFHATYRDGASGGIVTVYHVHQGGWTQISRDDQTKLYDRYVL
Briefly: Trypanosoma cruzi proteasome chymotrypsin-like activity (TcProtChymo) assay. Note: in the data most compounds retested in dose-response had high values. Particulars: 9.37 µM. In kind it is functional.

For another test, the species on record is Homo sapiens. As to the kind of experiment: To identify inhibition of the IFN signalling (Jak-Stat) pathway via expression of an eGFP reporter gene under the control of an IFN-stimulated response element (ISRE) containing MxA promoter. Format: functional. Particulars: 30 µM.
Test [7] concerns the target T4, Tyrosyl-tRNA synthetase, putative (Trypanosoma cruzi (strain CL Brener)) (UniProt Q4DSP6).
T4 sequence (whole entry): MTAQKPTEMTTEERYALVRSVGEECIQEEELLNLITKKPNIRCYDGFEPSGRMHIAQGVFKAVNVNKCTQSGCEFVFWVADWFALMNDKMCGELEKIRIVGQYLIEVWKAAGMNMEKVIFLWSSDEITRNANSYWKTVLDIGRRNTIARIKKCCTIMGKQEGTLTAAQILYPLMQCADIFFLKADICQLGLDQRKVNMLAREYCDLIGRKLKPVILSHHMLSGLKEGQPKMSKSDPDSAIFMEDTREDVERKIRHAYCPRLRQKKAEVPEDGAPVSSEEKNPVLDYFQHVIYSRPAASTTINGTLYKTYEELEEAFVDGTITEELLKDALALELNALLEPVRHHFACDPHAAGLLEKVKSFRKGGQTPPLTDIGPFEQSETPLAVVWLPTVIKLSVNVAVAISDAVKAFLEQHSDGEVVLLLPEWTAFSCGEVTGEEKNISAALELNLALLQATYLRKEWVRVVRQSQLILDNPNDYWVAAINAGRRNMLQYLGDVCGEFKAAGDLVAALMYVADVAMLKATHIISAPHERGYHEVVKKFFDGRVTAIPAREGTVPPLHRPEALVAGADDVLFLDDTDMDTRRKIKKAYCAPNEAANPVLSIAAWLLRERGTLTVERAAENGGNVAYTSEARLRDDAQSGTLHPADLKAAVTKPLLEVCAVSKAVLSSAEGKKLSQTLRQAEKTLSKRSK
As to the kind of experiment: Trypanosoma cruzi tyrosyl tRNA synthetase (TcYRS) _High Tyrosine SOP. Note: in the data most compounds retested in dose-response had high values. In kind it is functional. Conditions: 30 µM.

The target in test [8] is T4, Tyrosyl-tRNA synthetase, putative (Trypanosoma cruzi (strain CL Brener)). As to the kind of experiment: Trypanosoma cruzi tyrosyl tRNA synthetase (TcYRS) SOP. In kind it is functional. Particulars: 30 µM.
Test [9] deals with Chromo domain-containing protein 1 (Saccharomyces cerevisiae (strain ATCC 204508 / S288c) (Baker's yeast)) (UniProt P32657). Briefly: ScCHD-1 Enzyme Inhibition Assay. Note: in the data most compounds retested in dose-response had high values. Particulars: 30 µM. Format: functional.
Chain of Chromo domain-containing protein 1 (Saccharomyces cerevisiae (strain ATCC 204508 / S288c) (Baker's yeast)) (P32657 whole entry, the tested form may be a part): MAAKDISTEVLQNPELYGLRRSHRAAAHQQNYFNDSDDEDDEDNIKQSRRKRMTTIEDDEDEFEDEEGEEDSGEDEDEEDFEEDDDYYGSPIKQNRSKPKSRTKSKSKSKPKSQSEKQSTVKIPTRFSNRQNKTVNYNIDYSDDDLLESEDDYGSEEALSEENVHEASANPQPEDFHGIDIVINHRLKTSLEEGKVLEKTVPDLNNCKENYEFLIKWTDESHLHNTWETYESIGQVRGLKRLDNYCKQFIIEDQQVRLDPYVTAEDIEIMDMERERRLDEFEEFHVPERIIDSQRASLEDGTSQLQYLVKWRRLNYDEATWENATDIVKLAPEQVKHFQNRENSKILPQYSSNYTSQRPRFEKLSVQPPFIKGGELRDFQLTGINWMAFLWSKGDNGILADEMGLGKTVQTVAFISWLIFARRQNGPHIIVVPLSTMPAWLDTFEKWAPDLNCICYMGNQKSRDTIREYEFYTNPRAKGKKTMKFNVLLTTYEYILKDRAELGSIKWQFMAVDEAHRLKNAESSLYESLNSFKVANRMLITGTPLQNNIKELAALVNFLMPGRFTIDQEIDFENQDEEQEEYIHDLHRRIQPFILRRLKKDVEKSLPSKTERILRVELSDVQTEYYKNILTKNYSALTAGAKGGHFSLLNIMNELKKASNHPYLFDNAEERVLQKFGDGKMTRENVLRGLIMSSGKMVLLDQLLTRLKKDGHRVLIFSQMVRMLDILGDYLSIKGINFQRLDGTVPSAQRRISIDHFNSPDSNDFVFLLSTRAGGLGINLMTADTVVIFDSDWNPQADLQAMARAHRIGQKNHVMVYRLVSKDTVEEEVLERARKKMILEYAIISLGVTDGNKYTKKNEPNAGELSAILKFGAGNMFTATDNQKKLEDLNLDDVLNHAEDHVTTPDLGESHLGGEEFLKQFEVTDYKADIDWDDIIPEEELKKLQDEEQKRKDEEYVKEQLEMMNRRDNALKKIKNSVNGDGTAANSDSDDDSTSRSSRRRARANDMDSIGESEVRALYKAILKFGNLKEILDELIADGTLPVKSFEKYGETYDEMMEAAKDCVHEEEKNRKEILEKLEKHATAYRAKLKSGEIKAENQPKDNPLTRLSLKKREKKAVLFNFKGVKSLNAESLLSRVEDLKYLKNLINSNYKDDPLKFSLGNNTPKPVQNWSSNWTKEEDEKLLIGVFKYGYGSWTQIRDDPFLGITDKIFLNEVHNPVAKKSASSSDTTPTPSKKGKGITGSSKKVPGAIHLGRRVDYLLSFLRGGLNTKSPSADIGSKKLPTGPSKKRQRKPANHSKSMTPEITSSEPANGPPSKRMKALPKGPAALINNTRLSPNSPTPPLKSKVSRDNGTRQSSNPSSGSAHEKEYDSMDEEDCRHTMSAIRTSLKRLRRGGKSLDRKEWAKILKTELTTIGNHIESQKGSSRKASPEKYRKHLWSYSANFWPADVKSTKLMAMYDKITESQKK

Chain of Sialic acid-binding Ig-like lectin 9 (Homo sapiens) (Q9Y336 whole entry): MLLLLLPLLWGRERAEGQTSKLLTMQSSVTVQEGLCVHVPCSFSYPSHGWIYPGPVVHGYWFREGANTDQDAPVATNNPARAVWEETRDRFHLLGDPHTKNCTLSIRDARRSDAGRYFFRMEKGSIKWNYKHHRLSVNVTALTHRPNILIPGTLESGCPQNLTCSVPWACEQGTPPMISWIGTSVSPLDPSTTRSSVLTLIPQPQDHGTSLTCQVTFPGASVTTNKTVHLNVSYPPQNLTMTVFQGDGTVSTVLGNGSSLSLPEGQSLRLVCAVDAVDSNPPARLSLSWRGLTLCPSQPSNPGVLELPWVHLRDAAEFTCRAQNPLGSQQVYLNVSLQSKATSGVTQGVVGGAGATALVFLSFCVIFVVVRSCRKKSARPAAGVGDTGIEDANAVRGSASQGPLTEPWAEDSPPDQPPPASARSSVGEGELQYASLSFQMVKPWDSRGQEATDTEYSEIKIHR

Turning to `CC(C)C(=O)NCc1cccc(N2CCCCC2=O)c1`, the Percent Effect in test [1] is -6.2%; in test [2] it was 18.2%; in [3] it was -3.27%; in test [4], -10.4%; with Trypanosoma cruzi, 5.78%; in [5], 1.05%. The Percent Effect in test [6] is 11.7%; in the test filed under Homo sapiens, 0.702%; in [7] it was 3.81%; in [8] it was 21.2%; in test [9], -12.3%.
As for `CCc1nc(C2CCCN2Cc2nc(CCOC)no2)no1` (stereo unspecified), the Percent Effect in test [1] was -3.77%; in test [2], 10.4%; in [3], -0.579%; in test [4], 7.16%; in the test on Trypanosoma cruzi it was 6.59%; in [5], -5.52%. Besides, the Percent Effect in test [6] is 3.49%; in the test listed under Homo sapiens, -6.27%; in [7] it was 3.23%; in [8] it was 11.1%; in [9], -7.19%.
Turning to `O=C(NCCC(=O)N1CCCc2ccccc21)c1c(O)cc(F)cc1F`, the Percent Effect in [1] is -5.79%; in test [2], 10.4%; in test [3], -0.269%; in [4], 9.22%; in the test with Trypanosoma cruzi, 6.95%; in test [5] it was -1.47%. The Percent Effect in test [6] is 11.1%; in the test filed under Homo sapiens it was 22.7%; in [7] it was -0.952%; in [8] it was -49.4%; in test [9], -16.6%.
Consider `COCCN1CCC(N(Cc2noc(C3CC3)n2)C(C)=O)C1` (stereo unspecified), for which the Percent Effect is -2.54% in test [1]; 13.5% in test [2]; -5% in test [3]; -6.65% in test [4]; -5.11% in the test on Trypanosoma cruzi; -0.924% in test [5]. Besides, the Percent Effect was 18.3% in [6]; 20.9% in the test listed under Homo sapiens; 0.99% in test [7]; 11% in test [8]; -8.27% in test [9].
For `Cc1cccc(OCCC(=O)NCC(C)(C)C(N)=O)c1`, the Percent Effect in [1] was -3.42%; in test [2], 10.5%; in test [3] it was 1.54%; in test [4], 16.5%; in the test with Trypanosoma cruzi, 1.13%; in [5] it was 2.68%. For the same molecule, the Percent Effect was 8.19% in test [6]; -23.5% in the test filed under Homo sapiens; 4.41% in test [7]; -41.5% in test [8]; -10.8% in test [9].
Turning to `CCc1nc(CN(C(C)=O)C2CCN(CCc3cnn(C)c3)C2)no1` (stereo unspecified), the Percent Effect is -2.36% in test [1]; 27.9% in test [2]; -1.95% in [3]; -9.07% in [4]; -0.85% in the test with Trypanosoma cruzi; 3.04% in test [5]. Besides, the Percent Effect in test [6] is 0.901%; in the test filed under Homo sapiens, 22.4%; in test [7], -19.2%; in test [8] it was 16.5%; in test [9], -7.18%.
In the case of `CC(C)(C)C(=O)N1CCCC1c1nc(O)cc(-c2ccccn2)n1` (stereo unspecified), the Percent Effect in test [1] was -5.78%; in [2] it was 25.7%; in test [3] it was 5.44%; in test [4], 16.5%; in the test with Trypanosoma cruzi it was 3.36%; in test [5], -1.62%. Besides, the Percent Effect in test [6] is 11.9%; in the test listed under Homo sapiens, 7.83%; in test [7], 5.38%; in test [8], 24.7%; in test [9], -13.5%.
Take `CN(C)c1ccc(CCNC(=O)NCc2ccc(N(C)C)nc2)cc1`: the Percent Effect in [1] is -3.23%; in test [2] it was 13.5%; in test [3], 0.0846%; in test [4], 11.2%; with Trypanosoma cruzi it was 1.98%; in test [5], -5.21%. Besides, the Percent Effect is -4.14% in test [6]; 5.54% in the test listed under Homo sapiens; 7.39% in [7]; 18.5% in test [8]; -9.13% in test [9].
For `COCC(NC(=O)c1cc[nH]n1)c1cccc(C(F)(F)F)c1` (stereo unspecified), the Percent Effect in [1] was -5.2%; in [2], 16.4%; in [3] it was -2.13%; in test [4], 16%; in the test on Trypanosoma cruzi, 3.92%; in test [5], 0.455%. In addition, the Percent Effect is 6.03% in test [6]; 15.4% in the test listed under Homo sapiens; 4.3% in test [7]; 7.5% in test [8]; -5.07% in [9].
As to `COc1cccc2c1OCC(CNC(=O)CCCN1CCOCC1)C2` (stereo unspecified), the Percent Effect in [1] was -1.74%; in test [2] it was 5.41%; in test [3] it was -7.92%; in [4], 19.8%; in the test on Trypanosoma cruzi, 2.05%; in test [5], -0.248%. In addition, the Percent Effect in test [6] is 13.1%; in the test filed under Homo sapiens, 11.9%; in test [7], 8.6%; in test [8], 18.5%; in test [9], -5.59%.
For `CNC(=O)c1cc2c(nc1NCC1CC1)CCN(S(=O)(=O)C1CC1)CC2`, the Percent Effect was -0.616% in test [1]; 18.2% in test [2]; 3.29% in test [3]; -14.9% in test [4]; -2.86% with Trypanosoma cruzi; 8.39% in test [5]. Further, the Percent Effect in test [6] is 9.75%; in the test listed under Homo sapiens, 33.1%; in test [7], -1.06%; in test [8] it was 11.5%; in test [9], -8.62%.
